Only a selection was taken, and hits are over-represented in it overall.
Pin1 inh = qHTS Assay to Find Inhibitors of Pin1. Peptidyl-prolyl cis-trans isomerase NIMA-interacting 1 (Homo sapiens), Q13526. Pin1 FP peptide displacement, HiFluor488, 10 min. Potency, µM (titrated, usually from 115 µM), without a hit: top-dose activity, negative = inhibition, most hits filed as inhibitors. 0.009% of 390,000 active; active = well fitted inhibition curve with a large enough effect in the polarisation, with a control signal flat, not every such curve was filed as active; inconclusive = small, poorly fitted or top-dose-only effect, or effect the other way, or a change in a side signal; inactive = no such curve, though single readings can be large or run the other way; the % refers to the polarisation; also: potency is read from the fitted curve at half-maximal effect; % is scaled to controls: 0 for no effect and ±100 for the full control effect
Target sequence (Q13526 whole entry, looked up): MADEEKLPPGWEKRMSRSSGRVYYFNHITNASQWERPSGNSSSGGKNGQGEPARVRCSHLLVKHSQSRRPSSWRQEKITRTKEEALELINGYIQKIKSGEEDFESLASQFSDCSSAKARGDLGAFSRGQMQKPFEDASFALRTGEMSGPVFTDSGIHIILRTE
PGK inhibitor = qHTS Assay to Find Inhibitors of Phosphoglycerate Kinase | Phosphoglycerate kinase, glycosomal (Trypanosoma brucei brucei), P07378 | PGK/GAPDH coupled, Kinase-Glo luminescence, 60 min | Potency, µM (series often up to 57.5 µM), for the others: top-dose activity change, negative = inhibition, most hits filed as inhibitors | 0.043% of 380,000 active | AID 602233, 2012; also: potency is read from the fitted curve at half-maximal effect; % is scaled to controls: 0 for no effect and ±100 for the full control effect; nearly all actives have a fitted effect of over 60% in size
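Luminescent ATP detection (Kinase-Glo Plus) follows a 60-minute room-temperature incubation, with wells lacking PGK as controls. Buffer: 100 mM TEA (pH 7.6), 5 mM MgCl2, 0.01% Tween-20. Coupling enzyme GAPDH (100 nM final) supplies unstable 1,3-BPG in-well.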
PI4K2A inh = qHTS for small molecular inhibitors of PI4K2A; Phosphatidylinositol 4-kinase type 2-alpha (Homo sapiens), Q9BTU6; purified PI4K2A, ADP-Glo luminescence, 1 h; hits give low values; activity change, negative = inhibition, % at 76.9 µM; 0.13% of 420,000 active; AID 1346378, 2018; in the data active = activity change below about -50%; inconclusive = mostly about -30% to -49%;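 also: -100% = wells without enzyme as full effect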
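Compounds are screened against recombinant PI4K2A using PI as substrate and ATP, the latter dispensed at 300 microM. Reactions run one hour at ambient temperature before ADP-Glo detection; full inhibition defined by wells lacking enzyme.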
PI5P4K alpha inh = qHTS for Inhibitors of phosphatidylinositol 5-phosphate 4-kinase (PI5P4K); PI5P4Kalpha enzyme, ADP-Glo luminescence, 60 min; hits give low values; max response, %; 1.2% of 330,000 active; active = max response of -50% or lower; inconclusive = between -30% and -50%; inactive = -30% or higher; also: value at the top dose of about 77 µM; % is scaled to controls: 0 for no effect and ±100 for the full control effect
Target sequence (P48426 whole entry, looked up): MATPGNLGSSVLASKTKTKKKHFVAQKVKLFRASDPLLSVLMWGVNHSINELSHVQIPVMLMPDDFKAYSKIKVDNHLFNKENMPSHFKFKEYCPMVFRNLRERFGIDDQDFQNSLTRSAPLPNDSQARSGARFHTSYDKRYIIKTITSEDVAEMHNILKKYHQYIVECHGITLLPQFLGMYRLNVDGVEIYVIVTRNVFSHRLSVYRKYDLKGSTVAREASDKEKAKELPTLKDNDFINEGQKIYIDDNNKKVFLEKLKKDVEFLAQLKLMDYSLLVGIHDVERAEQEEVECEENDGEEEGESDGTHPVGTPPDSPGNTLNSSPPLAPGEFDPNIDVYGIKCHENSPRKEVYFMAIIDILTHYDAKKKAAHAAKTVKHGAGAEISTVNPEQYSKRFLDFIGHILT
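ADP-Glo luminescence end-point after a 60 min room-temperature kinase reaction. PI5P4Kalpha and substrate in HEPES pH 7.4 buffer with EGTA, 0.1% CHAPS and 5% DMSO; ATP at 5 microM final.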
Tb PFK inh-1 = qHTS Assay to Find Inhibitors of T. brucei phosphofructokinase | 0.17% of 330,000 active | ATP-dependent 6-phosphofructokinase (Trypanosoma brucei brucei), O15648 | T. brucei PFK, ADP-Glo luminescence | Potency, µM (highest dose often 57.5 µM), for the others: at the highest dose activity, negative = inhibition, most hits filed as inhibitors;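 also: potency is read from the fitted curve at half-maximal effect; 0% = uninhibited 1x PFK enzyme wells and -100% = no-enzyme wells; nearly all actives have a fitted effect of over 60% in size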
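Activity is normalized to no-enzyme wells (full inhibition) and 1.25 nM enzyme wells (no inhibition). Reaction: 0.5 mM F6P, 0.1 mM ATP, 45 min RT, ADP-Glo luminescence; concentration-response curves fitted and classed by quality.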
Tb PFK KinaseGlo = Tb PFK orthogonal confirmatory assay using ATP depletion (Kinase-Glo Plus) as an alternative measure of Tb PFK activity: Hit Validation. shares compounds with Tb PFK inh-1. Tb PFK enzyme, ATP depletion, Kinase-Glo Plus luminescence. Potency, µM (highest dose often 57.5 µM), without a hit: at the top dose inhibition. 47% of 1,100 active. AID 504636, 2011; calls by dose curve; also: potency is read from the fitted curve at half-maximal effect; nearly all actives have a fitted effect of over 60% in size
Tb PFK inh-2 = Inhibitors of T. brucei phosphofructokinase: Hit Validation; shares compounds with Tb PFK inh-1; purified T. brucei PFK, ADP-Glo luminescence, 45 min; Potency, µM (titrated, usually from 57.5 µM), inactives show at the top dose activity change, negative = inhibition, most hits filed as inhibitors; 41% of 1,100 active;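 also: potency is read from the fitted curve at half-maximal effect; plate controls were full PFK enzyme control for no effect and no enzyme control for full effect; nearly all actives have a fitted effect of over 60% in size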
Numbers without * were called inactive; i = inactive; ? = inconclusive; · = no result shown. Unless noted, calls follow the shape of the dose curve; as a rule, active = well fitted curve in the direction sought with a large enough effect; inconclusive = small, poorly fitted or top-dose-only effect, or another doubt; inactive = no such curve, though single readings can be large; an effect the other way counts as inactive or inconclusive.

SMILES | Pin1 inh | PGK inhibitor | PI4K2A inh | PI5P4K alpha inh | Tb PFK inh-1 | Tb PFK KinaseGlo | Tb PFK inh-2
O=C1NCN(c2ccccc2)C12CCN(C(CCc1ccccc1)c1nnnn1C1CCCC1)CC2 (configuration not stated) | · | · | 2 | 12 | · | · | ·
CCOC(=O)c1c(N)n(Cc2ccco2)c2nc3ccccc3nc12 | ? | i | 0 | -5 | -5% | · | ·
Cc1ccc(-c2cc(C(=O)Nc3nccs3)c3ccccc3n2)o1 | 1% | -9% | -1 | ? | 30µM* | 21µM* | ?
O=C(Nc1cccs1)Nc1ccc(Br)cc1F | 14% | -3% | -21 | -1 | ? | ? | ?
c1ccc(CCNCc2cccnc2)cc1 | 2% | -4% | -3 | -6 | 1% | · | ·
NC(Cc1ccc(Cl)cc1)c1csc(Nc2ccccn2)n1 (configuration not stated) | · | · | -2 | -1 | · | · | ·
CCCCN1C(=O)NC(=O)C2(Cc3cc(C)ccc3N(C)C2)C1=O (configuration not stated) | -5% | -2% | 0 | -9 | -9% | · | ·
O=C1CC(N2CC=C(c3ccc(F)cc3)CC2)C(=O)N1c1ccc(F)cc1 (configuration not stated) | 31% | -2% | 4 | -3 | -1% | · | ·
O=c1ccc2cc(O[C@@H]3O[C@H](CO)[C@@H](O)[C@H](O)[C@H]3O)c(O)cc2o1 | -9% | i | -3 | -5 | · | · | ·
O=C(O)c1ccc2c(c1)C(=O)/C(=C/c1ccccc1)C2=O | · | -23% | -10 | -56* | ? | -16% | ?
O=[N+]([O-])/C(Cl)=C1\NCCN1Cc1ccc(Cl)nc1 | -4% | -6% | -3 | -8 | -1% | · | ·
COc1ccccc1CCNCc1cc2c(cc1[N+](=O)[O-])OCO2 | ? | -3% | -5 | 2 | 1% | · | ·
O=c1c(OC2OC(CO)C(O)C(O)C2O)c(-c2ccc(O)c(O)c2)oc2cc(O)cc(O)c12 (configuration not stated) | 0% | ? | 5 | -4 | 12µM* | 8.5µM* | 4.3µM*
NC(=S)c1cn(C2OC(CO)C(O)C2O)c2ncnc(N)c12 (configuration not stated) | -3% | · | -11 | ? | ? | ? | -14%
O=C(c1ccccc1F)c1cn(Cc2ccc(F)cc2)c2ccccc12 | ? | -7% | -6 | 9 | 9% | · | ·
c1cnc2c(c1)ccc1ncccc12 | 1% | i | 6 | 3 | 1% | · | ·
Cc1ccc(NC(=O)Nc2ccc(S(N)(=O)=O)cc2)cc1 | -5% | -3% | -2 | -3 | 21µM* | 13µM* | ?
Clc1ccc(Cn2ncc3c(N4CCCC4)ncnc32)cc1 | -5% | -6% | 4 | -1 | ? | ? | ?
Cc1ccc(S(=O)(=O)N(c2cc(Cl)c(O)c(Cl)c2)P(=O)(OC(C)C)OC(C)C)cc1 | -7% | -2% | 3 | -8 | 2% | · | ·
Cc1[nH]nc2c1C(c1cc(Br)cs1)C(C#N)=C(N)O2 (configuration not stated) | 4% | i | -1 | -28 | ? | ? | ?
C=C(C)C(=O)Nc1ccc2c(c1)OCCOCCOCCO2 | · | ? | -15 | -74* | 11µM* | 0.54µM* | 0.67µM*
CC(Cc1ccccc1)[n+]1cc(/N=C(\[O-])Nc2ccccc2)on1 (configuration not stated) | -11% | -7% | 1 | 1 | 0% | · | ·
Cc1ccc(/C=C2/NC(=O)N(Cc3ccc(Br)cc3)C2=O)o1 | 11% | -1% | 4 | ? | 15µM* | ? | ?
O=C(O)c1ccc2c(c1)C(=O)/C(=C\c1ccco1)C2=O | · | ? | -28 | -61* | ? | 17% | ?
O=C(Nc1ccc(Cl)cc1)Nc1cccnc1 | -9% | · | 0 | · | 17µM* | ? | ?
SMILES | Pin1 inh | PGK inhibitor | PI4K2A inh | PI5P4K alpha inh | Tb PFK inh-1 | Tb PFK KinaseGlo | Tb PFK inh-2
O=C(CSc1nc2ccccc2c(=O)[nH]1)NCc1ccc(Cl)cc1 | ? | -8% | -1 | -1 | -2% | · | ·
Cc1ccc(/C=C2/NC(=O)N(Cc3ccccc3F)C2=O)o1 | 7% | i | 4 | -14 | ? | ? | -27%
CCN(CC(=O)Nc1ccc(C#N)c(Cl)c1)CC(=O)NC(C)(C)C | 5% | -7% | -3 | 12 | -7% | · | ·
Fc1ccc(NC(=S)Nc2ccc(F)c(Cl)c2)cc1Cl | -4% | -7% | -1 | 0 | ? | ? | -30%
Nc1cc(=O)[nH]c(SCC(=O)Nc2ccc(F)c(Cl)c2)n1 | 3% | 1% | -4 | · | ? | ? | 30µM*
O=c1cc(-c2ccc(O)c(O)c2)oc2cc(O[C@@H]3O[C@H](CO)[C@@H](O)[C@H](O)[C@H]3O)cc(O)c12 | ? | -5% | -14 | ? | ? | ? | ?
O=C1CC(c2ccc(O)c(O)c2)Oc2c1ccc(O)c2O (configuration not stated) | ? | ? | -20 | -86* | ? | 1.9µM* | 2.1µM*
CC(=O)CSc1nnc(Cc2ccc([N+](=O)[O-])cc2)o1 | 1% | -5% | -1 | · | ? | ? | -25%
CCC(=NC1CC1)c1c(O)n(-c2ccc(OC)cc2)c(=O)[nH]c1=O | -5% | 4% | -3 | -5 | 12% | · | ·
O=C1NS(=O)c2cc([N+](=O)[O-])cc([N+](=O)[O-])c21 (configuration not stated) | 0% | -8% | -4 | -24 | 2% | · | ·
CCc1nnc(NC(=O)C(=O)NCCOC(=O)c2ccccc2Cl)s1 | 0% | 4% | 0 | · | ? | -29% | ?
COC(=O)C1=C(c2ccc(OC)c(OC)c2)C[C@@H]2CC[C@H]1N2C(=O)NC(C)C | 1% | -3% | 0 | -3 | -10% | · | ·
CCc1ccccc1NC(=O)CSc1ccsc1[N+](=O)[O-] | 2% | ? | 0 | -57* | ? | ? | ?
C[C@H](NC(N)=O)C(=O)Nc1ccc(N2CCOCC2)c(S(=O)(=O)Nc2ccc(Cl)cc2)c1 | -6% | -1% | -1 | ? | ? | 4.3µM* | 11µM*
